Inconclusive results are not listed. A call without a number means that no potency is given here. Calls of active or inactive are those of the source. Calls come from the whole dose curve; as a rule, active = well fitted cell-killing curve with a large enough effect; inconclusive = small, poorly fitted or top-dose-only effect, or effect the other way; inactive = no such curve, though single readings can be large or run the other way. Peptide text beside a SMILES is read from it.
Test: Quantitative High-Throughput drug screen in 47 multiple myeloma cell lines against the NCATS MIPE library collection: OCIMY1_PLB cell viability assay (AID 1918979); note: nearly all actives have a fitted effect of over 35% in size
Conditions: OCI-MY1 myeloma viability, CellTiter-Glo ATP, 48 h; series mostly up to 45.8 µM
Source text: PI: Beverly A. Mock Ph.D.
Laboratory of Cancer Biology and Genetics,
Center for Cancer Research, National Cancer Institute,
National Institute of Health, Bethesda, Maryland
Drug resistance and disease progression are common in multiple myeloma (MM) patients, underscoring the need for new therapeutic combinations. […] We hypothesized that effective combinations would reduce MYC expression and enhance p16 activity. […] These preclinical data identify potentially useful drug combinations for evaluation in drug-resistant MM and reveal potential mechanisms of combined drug sensitivity.
Described herein is the primary MIPE qHTS used to cherrypick compounds. Validated compounds were then further tested for potential synergistic activiy.
[1] Peat TJ, Gaikwad SM, Dubois W, Gyabaah-Kessie N, Zhang S, Gorjifard S, Phyo Z, Andres M, Hughitt VK, Simpson RM, Miller MA, Girvin AT, Taylor A, Williams D, D'Antonio N, Zhang Y, Rajagopalan A, Flietner E, Wilson K, Zhang X, Shinn P, Klumpp-Thomas C, McKnight C, Itkin Z, Chen L, Kazandijian D, Zhang J, Michalowski AM, Simmons JK, Keats J, Thomas CJ, Mock BA. Drug combinations identified by high-throughput screening promote cell cycle transition and upregulate Smad pathways in myeloma. Cancer Lett. 2023 Aug 1;568:216284. doi: 10.1016/j.canlet.2023.216284. Epub 2023 Jun 24. PMID: 37356470; PMCID: PMC10408729.
SEQUENCE No. (e.g., 1, 2, 3, etc.); […] (e.g., Cells, Incubation, Reagent, etc.); VALUE and DESCRIPTION.
1; Cells; 5 uL; white, solid bottom 1536-well Greiner assay plate.
2; Compounds; 23 nL; Kalypsis pin tool (Wako USA) equipped with a 1536-well pin head to transfer to the assay plates.
3; Incubation; 48 hours; 37C incubation.
4; Reagent;5uL; CellTiter Glo (Promega).
5; Detector; 425V; Luminescence; Viewlux PerkinElmer.
NOTES (numbers refer to Sequence numbers above)
1. The cell-based screening methods employed in this study were like those previously published. Briefly, the corresponding myeloma cell lines were screened in 1,536-well plates with 500 cells, 5-uL per well for inhibition of cell viability (assessed by measuring ATP levels with CellTiterGlo).
2. NCATS MIPE 4.0 library of approved and investigational drugs were added using the Kalypsis pin tool. Wells treated with DMSO only for 100% viability and media only for 0% viability were used as controls.
3. The assay plates were covered and incubated for 48 hours in a 37C, 5% CO2 incubator with controlled humidity.
4. After 48 hours, CellTilter-GloTM luminescent substrate mix (Promega) reagent was added to the assay plate and plates we incubated for 5 min at room temperature.
5. Signal was measured as median relative luminescence units on a ViewLux (PerkinElmer) multiplate reader.
[1] Heske CM, Davis MI, Baumgart JT, Wilson K, Gormally MV, Chen L, Zhang X, Ceribelli M, Duveau DY, Guha R, Ferrer M, Arnaldez FI, Ji J, Tran HL, Zhang Y, Mendoza A, Helman LJ, Thomas CJ. Matrix Screen Identifies Synergistic Combination of PARP Inhibitors and Nicotinamide Phosphoribosyltransferase (NAMPT) Inhibitors in Ewing Sarcoma. Clin Cancer Res. 2017 Dec 1;23(23):7301-7311. doi: 10.1158/1078-0432.CCR-17-1121. Epub 2017 Sep 12. PMID: 28899971; PMCID: PMC6636827.
Potency is the fitted concentration of half-maximal effect.

Which Potency does the source give for `COC(=O)[C@H](Cc1ccccc1)NC(=O)[C@@H](N)CC(=O)O` (H-Asp-Phe-OMe) here?
The Potency was “inactive”.

With `O=C1c2c(O)cc(O)cc2OC(c2ccc(O)c(O)c2)C1O` (stereo not given) as the compound, how does the Potency read?
The Potency was “inactive”.

Which Potency does the source give for `CC[C@]1(O)C[C@H]2CN(CCc3c([nH]c4ccccc34)[C@@](C(=O)OC)(c3cc4c(cc3OC)N(C=O)[C@H]3[C@@](O)(C(=O)OC)[C@H](OC(C)=O)[C@]5(CC)C=CCN6CC[C@]43[C@@H]65)C2)C1` here?
The Potency was 0.059 µM (active).

Which Potency does the source give for `O=c1c(O)c(-c2ccc(O)cc2O)oc2cc(O)cc(O)c12` here?
The Potency was “inactive”.

With `CN(C)c1ccc2nc3ccc(=[N+](C)C)cc-3sc2c1` as the compound, how does the Potency read?
Its Potency is 1.48 µM (active).

For `O=c1oc2cc(O)ccc2s1`, which Potency is on record?
Its Potency is “inactive”.

Which Potency does the source give for `O=c1ccc2ccc(O)c(O)c2o1` here?
The Potency was “inactive”.

Which Potency does the source give for `CCN(CC)C(=S)SSC(=S)N(CC)CC` here?
The Potency was 0.0235 µM (active).

For `CC(C)(S)[C@@H](N)C(=O)O`, which Potency is on record?
The Potency was “inactive”.

Which Potency does the source give for `CC(=O)O[C@H]1C(=O)[C@@]2(C)C([C@H](OC(=O)c3ccccc3)[C@]3(O)C[C@H](OC(=O)[C@H](O)[C@@H](NC(=O)c4ccccc4)c4ccccc4)C(C)=C1C3(C)C)[C@]1(OC(C)=O)CO[C@@H]1C[C@@H]2O` (stereo not given in full) here?
Its Potency is 0.0187 µM (active).

For `O=C(O)c1cn(-c2ccc(F)cc2)c2cc(N3CCNCC3)c(F)cc2c1=O`, which Potency is on record?
The Potency was “inactive”.

For `COc1ccccc1N1CCN(CCN(C(=O)C2CCCCC2)c2ccccn2)CC1`, which Potency is on record?
The Potency was “inactive”.

With `COCCCOc1ccnc(CS(=O)c2nc3ccccc3[nH]2)c1C` (stereo not given) as the compound, how does the Potency read?
Its Potency is “inactive”.

With `O=C(NC(Cc1cc(=O)[nH]c2ccccc12)C(=O)O)c1ccc(Cl)cc1` (stereo not given) as the compound, how does the Potency read?
The Potency was “inactive”.

Which Potency does the source give for `CCC(C)(Oc1ccc(C2(c3ccc(OC(C)(CC)C(=O)O)cc3)CCCCC2)cc1)C(=O)O` (stereo not given) here?
The Potency was “inactive”.

Which Potency does the source give for `COc1cc(OC)c(C(=O)CCCN2CCCC2)c(OC)c1` here?
Its Potency is “inactive”.

With `O=c1cc(N2CCOCC2)oc2c(-c3ccccc3)cccc12` as the compound, how does the Potency read?
Its Potency is 11.8 µM (active).

With `C[Se]CCC(N)C(=O)O` (stereo not given) as the compound, how does the Potency read?
The Potency was “inactive”.

For `CN(C)c1ccc(O)c2c1C[C@H]1C[C@H]3[C@H](N(C)C)C(=O)C(C(N)=O)=C(O)[C@@]3(O)C(=O)C1=C2O`, which Potency is on record?
Its Potency is 18.7 µM (active).

Which Potency does the source give for `CN(C)CCCC1(c2ccc(F)cc2)OCc2cc(C#N)ccc21` (stereo not given) here?
Its Potency is “inactive”.

With `O=C(c1ccccc1)c1ccc2n1CCC2C(=O)O` (stereo not given) as the compound, how does the Potency read?
The Potency was “inactive”.

With `Cc1ccc(NC(=O)c2ccc(CN3CCN(C)CC3)cc2)cc1Nc1nccc(-c2cccnc2)n1` as the compound, how does the Potency read?
Its Potency is “inactive”.

Which Potency does the source give for `COc1cc2nc(N3CCN(C(=O)C4CCCO4)CC3)nc(N)c2cc1OC` (stereo not given) here?
Its Potency is “inactive”.

With `C[C@]12CCC(=O)C=C1CC[C@@H]1[C@H]2[C@@H](O)C[C@@]2(C)[C@H]1CC[C@]2(O)C(=O)CO` as the compound, how does the Potency read?
The Potency was “inactive”.

With `Cc1nc2n(c(=O)c1CCN1CCC(c3noc4cc(F)ccc34)CC1)CCCC2` as the compound, how does the Potency read?
The Potency was “inactive”.

With `CC(C)c1ccc2c(c1)c(SC(C)(C)C)c(CC(C)(C)C(=O)O)n2Cc1ccc(Cl)cc1` as the compound, how does the Potency read?
Its Potency is “inactive”.

With `CNC[C@H](O)c1ccc(O)c(O)c1` as the compound, how does the Potency read?
The Potency was 38.2 µM (active).

Which Potency does the source give for `C=CCc1cc(OC)c(O)c(C(=O)NCCO)c1` here?
Its Potency is “inactive”.

For `COc1cc(C(C)=O)ccc1OCCCN1CCC(c2noc3cc(F)ccc23)CC1`, which Potency is on record?
The Potency was “inactive”.

Which Potency does the source give for `CCOc1cc(CC(=O)N[C@@H](CC(C)C)c2ccccc2N2CCCCC2)ccc1C(=O)O` here?
Its Potency is “inactive”.

For `O=C(CS(=O)Cc1ccco1)NCC=CCOc1cc(CN2CCCCC2)ccn1` (stereo not given), which Potency is on record?
Its Potency is “inactive”.

Which Potency does the source give for `COc1cc2c(cc1OC)C1CC(=O)C(CC(C)C)CN1CC2` (stereo not given) here?
The Potency was “inactive”.

For `CC1Cc2ccccc2N1NC(=O)c1ccc(Cl)c(S(N)(=O)=O)c1` (stereo not given), which Potency is on record?
The Potency was “inactive”.

Which Potency does the source give for `CCC1=C(C)CN(C(=O)NCCc2ccc(S(=O)(=O)NC(=O)NC3CCC(C)CC3)cc2)C1=O` (stereo not given) here?
Its Potency is “inactive”.

For `CNC[C@@H](O)[C@@H](O)[C@H](O)[C@H](O)CO`, which Potency is on record?
The Potency was “inactive”.

For `Oc1ccc2ccccc2c1SSc1c(O)ccc2ccccc12`, which Potency is on record?
The Potency was 20.9 µM (active).

For `CCCCCCCCCCCCCCCCCCCCCCO`, which Potency is on record?
Its Potency is “inactive”.

For `Cc1cc2c(s1)Nc1ccccc1N=C2N1CCN(C)CC1`, which Potency is on record?
Its Potency is “inactive”.

For `N=C(N=C(N)N)N1CCOCC1`, which Potency is on record?
The Potency was “inactive”.

For `CC(C)[N+]1(C)[C@@H]2CC[C@H]1CC(OC(=O)C(CO)c1ccccc1)C2` (stereo not given in full), which Potency is on record?
The Potency was “inactive”.
